TRHR ag = agonists of human TRH receptor; TRHR cells, calcium flux fluo-8, FDSS agonist mode; activation, % at 2 µM; AID 493084; P34981; actives 0.18% (n = 360,000); note: 0% is about no effect
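Agonist-mode FDSS calcium read (Ex 480/Em 530, 1 s cycles) in 1536-well TRHR cells with fluo-8 dye, after 10-cycle baseline and 23 nL compound addition; TRH at EC20 (10 nM final) added afterwards for the enhancer phase.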
TRHR PAM = allosterically enhances the human TRH receptor; actives 0.66% (n = 360,000); TRHR cells, fluo-8 calcium fluorescence, EC20 TRH enhancement; enhancement, % at 2 µM; in the data active = enhancement above about 30%; note: 0% is about no effect
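TRHR-expressing cells loaded with fluo-8 calcium dye were read kinetically (ex 480/em 530) during compound addition, then stimulated with an EC20 of TRH (10 nM final). Enhancement of the Gq-mediated intracellular calcium response was scored.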
D1 PAM = enhances dopamine response at the human D1 receptor; HEK293 TREx D1 cells, calcium flux, dopamine EC20 potentiation; potentiation, % at 10 µM; actives 0.036% (n = 360,000); in the data active = potentiation above about 30%; note: 0% is about no effect
Target sequence (P21728 whole entry, looked up): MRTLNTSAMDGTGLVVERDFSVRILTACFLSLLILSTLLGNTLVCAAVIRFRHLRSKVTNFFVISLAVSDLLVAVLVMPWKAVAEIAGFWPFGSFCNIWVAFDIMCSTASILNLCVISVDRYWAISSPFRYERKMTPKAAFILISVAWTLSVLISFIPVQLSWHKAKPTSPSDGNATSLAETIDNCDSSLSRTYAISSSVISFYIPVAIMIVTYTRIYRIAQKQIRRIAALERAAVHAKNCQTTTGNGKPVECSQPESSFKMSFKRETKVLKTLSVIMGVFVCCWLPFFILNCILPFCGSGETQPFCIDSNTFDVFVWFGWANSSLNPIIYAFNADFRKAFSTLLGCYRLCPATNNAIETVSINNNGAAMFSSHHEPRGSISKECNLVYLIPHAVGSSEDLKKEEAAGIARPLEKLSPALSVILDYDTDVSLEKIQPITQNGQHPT
D1 ag = agonists of human D1 dopamine receptor; HEK293 T-REx D1 cells, calcium flux, agonist mode; activation, % at 2 µM; P21728; AID 504660; actives 1% (n = 360,000); note: 0% is about no effect
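Inducible HEK293 T-REx D1 cells, force-coupled to calcium signalling, were plated at 4000 cells/well with tetracycline and held overnight at 30 C. After no-wash calcium dye loading, compound-evoked calcium rise over 180 s flagged agonists.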
D1 antagonist = blocks dopamine activation of the human D1 receptor. P21728. HEK293 TREx D1 cells, calcium flux, dopamine EC80; hits give low values. activity change, negative = inhibition, % at 10 µM. actives 3.2% (n = 360,000). AID 504652; in the data active = activity change below about -30%; note: % is set by controls: 0 for no effect and ±100 for the full control effect
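Cells carrying a force-coupled, tetracycline-inducible human D1 receptor report calcium flux. Each well gets a 10 s baseline, compound with 180 s monitoring, then an EC80 dopamine stimulus with a second 180 s kinetic read.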
Starred values were filed as active, the others as inactive; . = no result given. Sampled rows, rich in hits. Any-hit rate of the full collection: about 4.6%. Cut-off read from the data, not from the text of the source, unless noted: active = activation above about 30%; inactive = the rest.

SMILES | TRHR ag | TRHR PAM | D1 PAM | D1 ag | D1 antagonist
COc1ccc(Nc2ccc(N3C(=O)CCCC3=O)cc2[N+](=O)[O-])cc1OC | 0 | -2 | -2 | 1 | 3
CCOC(=O)[C@H]1[C@H]2COc3ccc(Cl)cc3[C@@H]2N2C(=O)c3cc(F)ccc3NC(=O)[C@@]12C | 0 | 1 | 4 | 31* | 7
CCc1ccc(S(=O)(=O)N2CCN(c3ccc(Cl)c(Cl)c3)CC2)cc1 | -4 | 14 | -3 | 4 | -12
C/C(=C\c1ccccc1)C(=O)c1c(C)cc(C)[nH]c1=O | 1 | 32* | 3 | -3 | 21
O=C(c1ccccc1)c1ccc(OCC(O)CNCc2ccc(F)cc2)cc1 (stereo not drawn) | 2 | 10 | -3 | 52* | -18
COc1ccc(NC(=S)N2CCC(Cc3ccccc3)CC2)cc1OC | -1 | 1 | -11 | 3 | -53*
Cc1cc(C)c(-n2nnnc2SCC(=O)c2cccs2)c(C)c1 | 1 | -3 | -4 | 7 | -42*
O=C(Nc1cccc(F)c1)Nc1cccc(Cl)c1 | 1 | -12 | 7 | 12 | -53*
COc1ccc(N=Nc2ccc(O)c3ncccc23)cc1 | -1 | 6 | -1 | 12 | 45
CN(CC(=O)Nc1ccc(F)cc1)C(=O)COc1ccccc1Cc1ccccc1 | -1 | -1 | -3 | 23 | -85*
Cn1c(-c2cccc(Br)c2)cnc1NCc1ccccc1O | 0 | 2 | -5 | 4 | -35*
CC1CCCCN1C(=O)C1CCN(c2nc(-c3ccccc3)nc3c2CCC3)CC1 (stereo not drawn) | -1 | 39* | -2 | 4 | 1
CC(=O)Oc1ccc(-c2ccc(C(=O)Nc3cccc(S(=O)(=O)N4CCOCC4)c3)cc2)cc1 | 1 | -1 | -12 | 16 | -32*
COc1cccc(CN(C)CC2CCCN(CCc3ccccc3C)C2)c1 (stereo not drawn) | 0 | -6 | -3 | 4 | -63*
CCOc1ccccc1CNC(=O)C1CCN(S(=O)(=O)c2ccc3c(ccn3C)c2)CC1 | 0 | -11 | 3 | 5 | -17
COc1ccccc1N(C)S(=O)(=O)c1ccc(C(=O)N(C)Cc2ccc(OC(F)F)cc2)cc1 | 1 | -8 | 0 | 19 | -41*
CC(=O)N1CCc2c(sc3c2c(=O)n(CCc2ccccc2)c(=O)n3Cc2ccc(F)cc2)C1 | 1 | -6 | -4 | 5 | 12
COc1cccc(C2Nc3ccccc3NC3=C2C(=O)CC(C)(C)C3)c1OC (stereo not drawn) | 1 | 35* | 6 | 8 | 19
COc1cccc(CN(C)C(=O)c2ccc(COc3ccc(Cl)cc3)cc2)c1OC | -1 | 7 | . | 54* | -19
CCN(CC)C(=O)Cn1nc(-c2ccc(Cl)cc2)c2ccccc2c1=O | 0 | -1 | 0 | 1 | 5
O=[N+]([O-])c1ccc(Nc2nc(NCCO)nc(N3CCCC3)n2)cc1 | 0 | 0 | 3 | 0 | -18
CC1CCCCN1S(=O)(=O)c1cc2c3c(c1)CC(=O)N3CCC2 (stereo not drawn) | 0 | 32* | 1 | -1 | .
Cc1ccc(NC(=O)CN2C(=O)c3ccccc3Sc3ccc(C(=O)N4CCOCC4)cc32)c(Cl)c1 | 0 | -3 | -4 | 0 | 7
CC(=O)n1nc(-c2ccccc2)nc1NCc1ccc(N(C)C)cc1 | 0 | 39* | 0 | 1 | 1
CCc1ccc(-n2c(=O)c3sc4ccccc4c3n(Cc3cccc(F)c3)c2=O)cc1 | 0 | -5 | 5 | 4 | 8
SMILES | TRHR ag | TRHR PAM | D1 PAM | D1 ag | D1 antagonist
CCOC(=O)c1ccccc1NC(=O)Cn1cc(C(=O)c2cccc(OC)c2)c(=O)c2ccc(C)nc21 | 0 | 0 | -3 | 1 | 11
CCn1cc(C(=O)NCc2ccc(Cl)cc2)c(=O)c2cc(S(=O)(=O)N(C)C3CCCCC3)ccc21 | 1 | -1 | 3 | 4 | 4
Cc1cccnc1NC(=O)Nc1cccc(Cl)c1 | 0 | 32* | -2 | 3 | -4
COc1ccc(NC(=O)c2nc3nc(C)cc(C(F)F)n3n2)c(C)c1 | 0 | -14 | 0 | 0 | 6
CCOc1cccc2cc(-c3nc4ccc(C(=O)O)cc4[nH]3)c(=O)oc12 | 0 | 4 | -7 | 2 | -12
c1cc2c3c(cccc3c1)NC1(CCC3(CC1)Nc1cccc4cccc(c14)N3)N2 | 4 | -14 | -1 | 14 | -40*
CCCN(CCC)C(=O)CN1C(=O)CSc2ccc(S(=O)(=O)N3CCC(C)CC3)cc21 | 4 | -5 | -5 | 3 | -91*
COCCCNC(=O)CCc1c(C)nc2cc(-c3ccc(Cl)cc3)nn2c1C | -1 | 10 | -5 | 7 | -54*
Cc1ccccc1OCC(=O)Nc1ccc2[nH]c(=O)sc2c1 | 0 | -4 | -4 | 14 | -49*
COc1ccccc1-c1noc(-c2ccc(NC(C)C)c([N+](=O)[O-])c2)n1 | -1 | -5 | 0 | 4 | 4
CCn1nc(C)c(CNC(=O)CCc2nnc(Cc3c[nH]c4ccccc34)o2)c1C | -1 | -4 | -8 | 2 | -49*
O=C(CSc1nnc2scc(-c3ccccc3)n12)N1CCN(Cc2ccccc2)CC1 | 0 | 39* | -5 | 0 | 12
Cc1cc(C)cc(OCC(=O)N/N=C/c2ccc([N+](=O)[O-])o2)c1 | 1 | 4 | -10 | 0 | -38*
COC(=O)c1cc(NC(=O)Nc2cccc(Cl)c2)ccc1Cl | 0 | 15 | -10 | 25 | -41*
CC1=C(c2ccc(Cl)cc2)S(=O)(=O)NC1=NCCCN1CCN(c2cc(C)ccc2C)CC1 | 0 | -1 | 0 | 0 | 6
CCc1cc2c(-c3ccccc3)cc(=O)oc2c(CN2CCOCC2)c1O | 21 | -3 | 2 | 55* | 36
Cc1ccc2c(c1)Sc1ccccc1CC2=O | -2 | -6 | -3 | 0 | -48*
CCCOC1CCCN(C(=O)c2cc(COc3c(F)cccc3F)on2)C1 (stereo not drawn) | 0 | 5 | 2 | 1 | 7
O=C(NCc1ccccc1)C1CCCN(S(=O)(=O)c2cccc3nonc23)C1 (stereo not drawn) | -1 | 4 | 0 | 2 | 7
Cc1ccc(C(=O)Nc2nc(-c3ccc(F)cc3)cs2)o1 | 0 | 11 | -6 | 2 | -48*
COc1ccc2nc(SCC(=O)c3c(C)[nH]c4ccccc34)nc(C)c2c1 | 1 | 0 | -2 | 0 | 4
Cn1nc(C(F)(F)F)c(CO)c1Sc1ccc(F)cc1 | 0 | 30* | 1 | 1 | 12
NS(=O)(=O)c1ccc(NC(=O)COC(=O)C2CCCCC2)cc1 | 0 | 0 | -1 | 3 | -11
O=C(Nc1ccc(C(F)(F)F)cc1)C1CCCN(c2cnccn2)C1 (stereo not drawn) | 1 | 3 | -2 | 1 | 5
Cc1ccc(CNC(=O)c2ccc(CSCc3ccc(Cl)cc3)o2)cc1 | 2 | 8 | -2 | 19 | -13
O=C(NCc1ccc(Cl)cc1Cl)C1CC(=O)N(Cc2ccccc2)C1 (stereo not drawn) | 1 | -7 | -2 | -2 | -31*
CCOC(=O)Cc1nnc(NC(=O)CSc2ccc(Cl)cc2)s1 | 1 | -3 | -2 | 10 | -32*
O=C(c1cc2ccccc2o1)N(Cc1nnc(-c2ccccc2Cl)o1)C1CC1 | 0 | -2 | -1 | 4 | 3

Screens from PubChem.
